This is one part of a sample in which hits are shown more often than they occur.
PKM2 inhibitor: blocks activity of human pyruvate kinase M2; P14618; purified PKM2, ATP generation, Kinase-Glo luminescence; Potency, µM (doses to about 57.5 µM), inactives show top-dose activity change, negative = inhibition, hits mostly inhibitors; 260,000 compounds, 0.058% hits; also: potency is read from the fitted curve at half-maximal effect; nearly all actives have a fitted effect of over 60% in size
Target sequence (P14618 whole entry, looked up): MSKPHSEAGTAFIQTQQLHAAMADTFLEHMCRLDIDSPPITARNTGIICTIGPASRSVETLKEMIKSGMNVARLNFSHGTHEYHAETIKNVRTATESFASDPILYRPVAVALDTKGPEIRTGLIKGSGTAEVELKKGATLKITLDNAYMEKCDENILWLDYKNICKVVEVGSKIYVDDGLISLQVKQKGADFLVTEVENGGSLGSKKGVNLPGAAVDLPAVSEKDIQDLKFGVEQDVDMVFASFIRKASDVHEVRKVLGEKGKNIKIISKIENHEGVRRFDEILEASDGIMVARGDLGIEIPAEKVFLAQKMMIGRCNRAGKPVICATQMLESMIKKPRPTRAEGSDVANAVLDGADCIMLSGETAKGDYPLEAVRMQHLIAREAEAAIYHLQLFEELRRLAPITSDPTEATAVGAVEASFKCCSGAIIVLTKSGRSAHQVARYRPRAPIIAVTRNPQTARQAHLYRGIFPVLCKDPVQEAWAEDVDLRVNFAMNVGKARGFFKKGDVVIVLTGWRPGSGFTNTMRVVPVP
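Coupled luciferase luminescence (Kinase-Glo) detects ATP generated from 0.1 mM ADP and 0.5 mM PEP in imidazole buffer pH 7.2 with KCl, MgCl2; 1 h at room temperature. Enzyme at intermediate activity; normalized to uninhibited and no-enzyme controls.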
PKM2 inh dose: PKM2 (human) inhibition, concentration-response confirmation. shares compounds with PKM2 inhibitor. purified hPK-M2, Kinase-Glo ATP luminescence, 1 h. Potency, µM (top dose mostly 57.5 µM), for the others: at the top dose activity change, negative = inhibition, actives largely listed as inhibitors. 55 compounds, 50% hits. AID 2263
PKM2 FLuc cs: blocks firefly luciferase, flagging PKM2 inhibitor artifacts; shares compounds with PKM2 inhibitor; Potency, µM (top dose mostly 57.5 µM), without a hit: at the highest dose activity, negative = inhibition, most hits filed as inhibitors; 55 compounds, 30% hits; Kinase-Glo firefly luciferase, luminescence, 8 min
PKM2 inh LDH: PKM2 (human) inhibition, NADH coupled readout. shares compounds with PKM2 inhibitor. purified hPK-M2, LDH-coupled NADH fluorescence kinetic. Potency, µM (highest dose often 57.5 µM), for the others: at the highest dose activity change, negative = inhibition, hits mostly inhibitors. 55 tested, under 10 active. AID 2267
* = called active by the depositor; ? = inconclusive; · = no result shown; [ ] = another dose, or the depositor's remark. Calls follow the shape of the dose curve; as a rule, active = well fitted curve in the direction sought with a large enough effect; inconclusive = small, poorly fitted or top-dose-only effect, or another doubt; inactive = no such curve, though single readings can be large; an effect the other way counts as inactive or inconclusive.

SMILES | PKM2 inhibitor | others
CCCCNS(=O)(=O)c1ccc2nc(SCC(=O)c3ccccc3OC)[nH]c2c1 | 32%
O=C(Nc1cc([N+](=O)[O-])ccc1N1CCCC1)c1ccco1 | 49%
Cc1cc(C)cc(C(=O)NCC(=O)OCC(=O)N2CCN(S(=O)(=O)c3ccc4ccccc4c3)CC2)c1 | 62%
O=C(NCCc1ccccc1)c1c(O)c2ccccc2[nH]c1=O | 36%
O=C(O)c1cc(N2CCOCC2)nc2ccccc12 | 31%
CCOc1cc(S(=O)(=O)n2nc(C)cc2C)ccc1Br | 74%
CCN1CCN(CC(=O)Nc2cc3c(cc2C(C)=O)OCO3)CC1 | 45%
Cn1c(=O)c2c(nc(Br)n2C/C=N/NC(N)=S)n(C)c1=O | 87%
COc1cc(N2C(=O)C=CC2=O)c(OC)cc1Cl | 121%
CC(C)C[C@H](N)c1nnc(S(=O)(=O)Cc2ccc(F)cc2)o1 | 79%
COc1ccc(-n2c(SCC(=O)O)nnc2-c2ccc(NC(=O)c3ccccc3)cc2)cc1 | 40%
COc1ccc(CN2C(=O)/C(=C/c3ccncc3)SC2=S)cc1 | 31%
CCCN1CNC(=S)N(c2ccccc2OCC)C1 | 45%
O=C(/C=C\c1ccc(-c2ccccc2)o1)c1ccccc1 | 35%
COc1ccccc1NS(=O)(=O)c1cc(NC(=O)c2[nH]c(C)c(C(C)=O)c2C)ccc1N1CCOCC1 | 71%
Cn1c(CSc2nnc(SCc3ccccc3)s2)nc2ccccc21 | 100%
Cc1ccc(NC(=O)C2C3CCCC2C3c2ccccc2)cc1 (stereo not given) | 31%
Cc1ccc(/C=N/N2CCN(C3c4ccccc4-c4ccccc43)CC2)o1 | 50%
Cc1ccc(Nc2c(-c3ccc(C)s3)nc3cccc(C)n23)cc1 | · | PKM2 inh dose=?;PKM2 FLuc cs=0%;PKM2 inh LDH=16%
COc1ccc(S(=O)(=O)N2CCC(Nc3ccccc3Cl)CC2)cc1 | 37%
Cc1nc2cc(-c3ccccc3)sc2c(=O)n1N | 3.5µM* | PKM2 inh dose=3.7µM*;PKM2 FLuc cs=2.6µM*;PKM2 inh LDH=-5%
CC(C)(C)C(=O)NC(=C(Cl)Cl)P(=O)(O)O | -3%
Cc1cc(NC(=O)c2ccccc2)ncc1NC(=O)c1ccco1 | ? | PKM2 inh dose=16µM*;PKM2 FLuc cs=?;PKM2 inh LDH=-13%
CCOc1ccccc1-c1cc(-c2ccc(OC)cc2)nc2c1c(=O)n(C)c(=O)n2C | -2%
Cc1ccc(Nc2c(-c3ccc(C)o3)nc3ncccn23)cc1 | 57%
COCC(=O)OCC(=O)Nc1ccc(Cl)cc1[N+](=O)[O-] | 76%
CCc1ccc(OCCCC(=O)Nc2ccc(S(N)(=O)=O)cc2)cc1 | 94%
COc1ccc2[nH]c(=O)c(-c3noc(-c4ccccc4)n3)cc2c1 | 109%
O=C(OCc1ccc(Cl)cc1Cl)c1cccnc1Cl | 44%
Cc1ccc(-c2nc3ncccn3c2Nc2ccccc2C)o1 | 69%
